A selection: hits, their analogues and other compounds. The true share with any hit is near 1.8%.
ALOX12 inh: ALOX12 (human) lipoxygenase inhibition. purified 12hLO, xylenol orange hydroperoxide absorbance. Potency, µM (titrated, usually from 108 µM), most hits filed as inhibitors. AID 1671190. P18054. actives 1.1% (n = 580,000)
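Purified human 12hLO at 150 nM in 25 mM Hepes, 0.01% Triton X-100, pH 7.0, preincubated 15 min at room temperature with compound. Reaction started with 40 uM arachidonic acid, 30 min at room temperature. Hydroperoxide measured by Fe-xylenol orange, 573/405 nm absorbance ratio.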
A-T KAP1 phos: candidate therapy for ataxia-telangiectasia. Potency, µM (highest dose often 57.5 µM), usual class: activators. actives 0.19% (n = 320,000). AID 485349. F2112 A-T fibroblasts, KAP-1 phosphorylation AlphaLISA; neocarzinostatin DNA damage 30 min before lysis; further: nearly all actives have a fitted effect of over 45% in size
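hTERT-immortalized A-T patient fibroblasts (F2112), 500 cells/well in OPTI-MEM, 1% FBS, got compounds for 60 min, then NCS for 30 min at 37C. Lysates were then assayed for phospho-KAP-1 by AlphaLISA (anti-pKAP1 donor, anti-KAP1 acceptor beads), 6 hr at 25C.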
KCNH2 WT inh: KCNH2 (human, wildtype) channel inhibition; Q12809; U2OS, BacMam KCNH2, thallium flux FluxOr; hits give low values; activity change, % at 1.84 µM; actives 0.37% (n = 340,000); AID 720551;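 active means maximum activity change below -70%; inconclusive means maximum activity change between -70% and -50%; inactive means maximum activity change above -50%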
Target sequence (Q12809 whole entry, looked up): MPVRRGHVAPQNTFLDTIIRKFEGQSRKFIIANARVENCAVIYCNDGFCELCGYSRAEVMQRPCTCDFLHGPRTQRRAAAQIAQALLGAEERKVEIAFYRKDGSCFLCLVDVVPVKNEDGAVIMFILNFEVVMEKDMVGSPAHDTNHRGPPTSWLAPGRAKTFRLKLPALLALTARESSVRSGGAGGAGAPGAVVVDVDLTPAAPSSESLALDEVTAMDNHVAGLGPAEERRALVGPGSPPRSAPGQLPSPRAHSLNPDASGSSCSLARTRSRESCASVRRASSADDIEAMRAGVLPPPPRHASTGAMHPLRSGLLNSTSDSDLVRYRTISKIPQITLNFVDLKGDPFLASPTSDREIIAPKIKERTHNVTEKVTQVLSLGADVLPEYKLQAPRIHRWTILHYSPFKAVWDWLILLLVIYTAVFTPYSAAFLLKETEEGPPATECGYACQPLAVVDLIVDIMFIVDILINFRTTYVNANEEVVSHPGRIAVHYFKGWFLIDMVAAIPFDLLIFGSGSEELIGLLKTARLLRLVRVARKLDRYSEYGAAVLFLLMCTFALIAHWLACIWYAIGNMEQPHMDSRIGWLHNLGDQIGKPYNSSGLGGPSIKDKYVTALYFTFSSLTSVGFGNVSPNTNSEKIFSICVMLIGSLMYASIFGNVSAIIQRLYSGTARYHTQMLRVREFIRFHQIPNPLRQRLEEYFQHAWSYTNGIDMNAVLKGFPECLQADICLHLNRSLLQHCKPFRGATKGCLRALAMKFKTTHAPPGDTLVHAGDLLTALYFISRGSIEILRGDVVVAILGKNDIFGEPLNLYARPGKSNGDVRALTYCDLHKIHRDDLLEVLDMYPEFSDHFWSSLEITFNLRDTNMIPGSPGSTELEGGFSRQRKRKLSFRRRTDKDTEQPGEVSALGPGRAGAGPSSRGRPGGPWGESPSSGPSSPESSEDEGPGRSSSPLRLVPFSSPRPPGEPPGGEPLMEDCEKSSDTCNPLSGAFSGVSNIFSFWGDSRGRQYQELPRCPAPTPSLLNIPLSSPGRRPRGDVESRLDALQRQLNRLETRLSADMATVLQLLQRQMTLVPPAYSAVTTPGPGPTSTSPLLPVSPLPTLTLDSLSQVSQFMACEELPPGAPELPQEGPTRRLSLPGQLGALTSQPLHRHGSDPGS
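U2OS cells were transduced with wild-type KCNH2 virus (2.03 x 10^8 / mL) for 4 h at room temperature, then cultured overnight at 37 C. Thallium flux was read with FluxOr dye. Rate constants were normalized to DMSO controls.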
KCNH2 3.1 block: inhibitors of human KCNH2 3.1 potassium channel isoform. U2OS KCNH2 3.1, thallium flux FluxOr; hits give low values. activity change, % (tested at about 1.8 µM). actives 0.95% (n = 340,000). AID 720553;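 active means maximum activity change below -70%; inconclusive means maximum activity change from -70% to -50%; inactive means maximum activity change above -50%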;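 further: thallium influx rate constant from kinetic fluorescence after stimulation buffer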
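Normalized rate constant (relative to positive and negative DMSO controls) derived from a 2 min kinetic fluorescence read after stimulation; U2OS cells expressing the 3.1 isoform via virus at 1.77 x 10^8 /mL.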
Large screens that a line does not name were inactive. Unless noted, the call rests on the fitted dose curve; in most records, active means well fitted curve in the direction sought with a large enough effect; inconclusive means small, poorly fitted or top-dose-only effect, or another doubt; inactive means no such curve, though single readings can be large; an effect the other way counts as inactive or inconclusive.

COc1ccc(NC(=O)C2C3CCC(O3)C2C(=O)O)c(C)c1 (stereo unspecified)	none
CC(Oc1ccccc1)C(=O)NCCc1noc(-c2ccncc2)n1 (stereo unspecified)	none (no result: A-T KAP1 phos, KCNH2 WT inh, KCNH2 3.1 block)
COCCC(=O)N1CC[C@H](c2nc3ccccc3o2)C1	none (no result: A-T KAP1 phos, KCNH2 WT inh, KCNH2 3.1 block)
CCCc1nc(C)cc(N2CCC(NCCc3ccc(Cl)cc3)CC2)n1	ALOX12 inh 8.9µM (no result: A-T KAP1 phos, KCNH2 WT inh, KCNH2 3.1 block)
COC(=O)N1CCc2c(sc(NC(=O)C3COc4ccccc4O3)c2C(N)=O)C1 (stereo unspecified)	ALOX12 inh 18µM
CCOC(=O)COc1ccc2c(=O)c(-c3ccc4c(c3)OCCO4)c(C(=O)OCC)oc2c1	none (no result: A-T KAP1 phos, KCNH2 WT inh, KCNH2 3.1 block)
COc1ccc(NC(=S)NC(=NS(=O)(=O)c2ccc(Cl)cc2)c2ccccc2)cc1	ALOX12 inh 32µM
Cc1ccccc1NC(=O)N1CCc2c(c3cc(F)ccc3n2C)C1	none (no result: A-T KAP1 phos, KCNH2 WT inh, KCNH2 3.1 block)
COc1cc(OC)cc(C(=O)N2CCC3(CC2)NC(=O)N(Cc2ccccc2)C3=O)c1	none (no result: A-T KAP1 phos, KCNH2 WT inh, KCNH2 3.1 block)
Cc1ccc(-c2nc(NC(=O)c3nn(C)cc3[N+](=O)[O-])sc2C)cc1C	KCNH2 3.1 block -82
O=C(Nc1ccccc1Cl)C(Cl)C(=O)c1ccccc1 (stereo unspecified)	ALOX12 inh 20µM
C[C@@H](NC(=O)/C(C#N)=C/c1ccc(O)c(O)c1)c1ccccc1	ALOX12 inh inconclusive
Cc1ccccc1CN1CCN(C(=O)c2cccc3ccccc23)CC1	ALOX12 inh 2.8µM
O=C1NC(C(=O)NCc2ccc(OC(F)(F)F)cc2)Cn2cccc21 (stereo unspecified)	none (no result: A-T KAP1 phos, KCNH2 WT inh, KCNH2 3.1 block)
N#C/C(=C/c1ccc2c(c1)OCO2)C(=O)NCCc1c[nH]c2ccccc12	KCNH2 3.1 block -74
CN(C)C(=O)c1cccn2nccc12	none (no result: A-T KAP1 phos, KCNH2 WT inh, KCNH2 3.1 block)
CCOc1ccc(/C=N/NC(=O)c2csc(C)c2C)c(OCC)c1	KCNH2 3.1 block -81
O=C(COC(=O)/C=C/c1ccc(OC(F)F)cc1)Nc1cccc(S(=O)(=O)N2CCCC2)c1	KCNH2 3.1 block -85
COc1ccccc1CCC(=O)N1CCC2(CC1)NC(=O)N(c1cccc(F)c1)N2	ALOX12 inh 10µM (no result: A-T KAP1 phos, KCNH2 WT inh, KCNH2 3.1 block)
O=S(=O)(/N=C(/NC(=S)Nc1ccccc1)c1ccccc1)c1ccc(Cl)cc1	ALOX12 inh 40µM
Cc1cnc2c(Cl)c(C(=O)N[C@@H]3COCC[C@@H]3OCC3CC3)nn2c1	none (no result: A-T KAP1 phos, KCNH2 WT inh, KCNH2 3.1 block)
CC(C)CSC1=NSC2=NC(=O)/C(=C\c3coc4ccccc4c3=O)C(=N)N12	ALOX12 inh 28µM (no result: KCNH2 3.1 block)
CC(C)Cn1nc(C(=O)N2CCCC2c2cccs2)c2ccccc2c1=O (stereo unspecified)	none (no result: A-T KAP1 phos, KCNH2 WT inh, KCNH2 3.1 block)
O=C(/C=C/c1ccc(OC(F)F)cc1)Nc1cccc(S(=O)(=O)N2CCOCC2)c1	ALOX12 inh inconclusive, KCNH2 3.1 block -72
CCCCC(CC)CNC(=S)NCc1ccc(C)cc1 (stereo unspecified)	ALOX12 inh 32µM (no result: A-T KAP1 phos, KCNH2 WT inh, KCNH2 3.1 block)
COc1ccc2sc(/C=C/c3ccccc3O)[n+](C)c2c1	ALOX12 inh 40µM
COc1ccccc1N1CCN(C[C@@H]2C=C(C)[C@H](Cc3nnc(-c4cncn4C)o3)C[C@H]2C(C)C)CC1	none (no result: A-T KAP1 phos, KCNH2 WT inh, KCNH2 3.1 block)
CCNC(=O)NC(=O)CN(CC(C)O)c1ccccc1 (stereo unspecified)	none (no result: A-T KAP1 phos, KCNH2 WT inh, KCNH2 3.1 block)
COc1cc(-c2csc(NC3CC3)n2)ccc1OC(F)F	ALOX12 inh 25µM (no result: A-T KAP1 phos, KCNH2 WT inh, KCNH2 3.1 block)
CN(C)C(=O)c1ccccc1NS(=O)(=O)c1ccc(F)cc1	none (no result: A-T KAP1 phos, KCNH2 WT inh, KCNH2 3.1 block)
Cc1cc(Br)ccc1NC(=O)C1C2CCC(O2)C1C(=O)O (stereo unspecified)	ALOX12 inh 5µM
Cc1cccc(NC(=O)Oc2ccc(Cl)c3cccnc23)c1	ALOX12 inh 40µM (no result: A-T KAP1 phos)
CCOc1cccc2cc(C(=O)Nc3ccccc3-c3ccccc3)c(=O)oc12	none
O=C(Nc1ccc(Cl)cc1)C(Cl)C(=O)c1ccccc1 (stereo unspecified)	ALOX12 inh inconclusive, A-T KAP1 phos inconclusive
CC(C)Nc1ncnc2c1CN(C1CCCNC1)C(=O)CN2C (stereo unspecified)	ALOX12 inh 4µM (no result: A-T KAP1 phos, KCNH2 WT inh, KCNH2 3.1 block)
NCCNc1ccc(C(=O)N2c3ccccc3Sc3ccccc32)cc1[N+](=O)[O-]	KCNH2 3.1 block -175
O=C(NCCCn1ccnc1)/C(=C/c1ccc(F)cc1)NC(=O)c1ccccc1	KCNH2 3.1 block -116
CCOCc1nc(C2CCCN2C(=O)NCCC(=O)OCC)no1 (stereo unspecified)	none (no result: A-T KAP1 phos, KCNH2 WT inh, KCNH2 3.1 block)
O=C(/C=C/c1ccco1)Nc1cccc(S(=O)(=O)N2CCOCC2)c1	KCNH2 WT inh -107
CCn1cc(C(=O)NC(=S)Nc2ccccc2Br)cn1	ALOX12 inh 28µM
